Assay results published in PubChem BioAssay (EPA / NIEHS).
Several values for one entry are separate records, joined by “and”; a condition that tells them apart may be missing. Identical values can stand only once. Activity calls are given as the source filed them. How the source made its calls: active means hit-call score of the fitted dose curve at least 0.9, where 1 is the maximum; inactive means score below 0.9.

read-out: Actin alpha 1 (ACTA1), ACTA1 (gene 58); test: BSK_MyoF_ACTA1: BioMAP Diversity Plus: MyoF Assay for Actin alpha 1 (ACTA1) Biomarker Activity (AID 2284244); conditions: primary human lung fibroblasts
Protocol: BSK_MyoF is a cell-based, multiplexed-readout assay that uses lung fibroblasts, […], with measurements taken at 24 hours after chemical dosing in a microplate: 96-well plate.BSK_MyoF_ACTA1 is an assay component measured in the BSK_MyoF assay. It measures a-SMA antibody related to regulation of gene expression using ELISA technology.Data from the assay component BSK_MyoF_ACTA1 was analyzed at the endpoint, BSK_MyoF_ACTA1, in the positive analysis fitting direction relative to DMSO as the negative control and baseline of activity. Using a type of binding reporter, gain or loss-of-signal activity can be used to understand protein changes. To generalize the intended target to other relatable targets, this assay endpoint is annotated to the 'cell adhesion molecules' intended target family, where the subfamily is 'actin'.
The levels of cell surface (or secreted, indicated by the prefix "s") biomarker endpoints were measured by ELISA. Overt cytotoxicity to cells in confluent adherent cultures (all systems other than the BT system) was assessed by measuring total protein levels using sulforhodamine B (SRB) staining in parallel cultures at the time of biomarker measurements, indicated as SRB endpoints. For proliferation assays for adherent cell types, individual cell types are cultured at sub-confluence and relative cell numbers quantified by SRB staining at time points optimized for each system (48 h: 3C and CASM3C systems; 72 h: BT and HDF3CGF systems; 96 h: SAg system). SRB was performed by staining cells with 0.1% SRB after fixation with 10% TCA and reading wells at 560 nm.Viability and proliferation of PBMC (T cells) was quantified by Alamar Blue reduction for the SAg and BT systems. For PBMC viability (referred to as PBMC Cytotoxicity within the assay endpoint names), cells were plated (75,000/well in a 96-well plate) and then chemical samples added for 1 h before addition of activators, SEB and TSST-1 (20 ng/mL final concentration each). Cells were incubated for 90 h. Then, Alamar Blue (20 uL/well) (Invitrogen, Cat DAL1100) was added for 6 h, and the plates were read with a fluorescence microplate reader at 546/580 nm (excitation/emission). For PBMC proliferation, cells were plated and activated as above but incubated for only 16 h prior to addition of Alamar Blue. Plates were read after 6 h.

| Compound | outcome | AC50 |
| --- | --- | --- |
| CC(C)CC(=O)CC(C)CC(C)C (stereo not given) | inactive |  |
| CCCCCCCCCC/C=C/C1CC(=O)OC1=O (stereo not given) | inactive |  |
| OC(C(F)(F)F)(C(F)(F)F)C(O)(C(F)(F)F)C(F)(F)F |  | 26.7 µM (active) and 22.3 µM (active) |
| O=C(C(=O)c1ccccc1)c1ccccc1 | inactive |  |
| Sc1nc2ccccc2s1 | inactive |  |
| CCCCCCC(O)CCCCCCCCCCC(=O)OC (stereo not given) | inactive |  |
| CN(C)CCC(c1ccc(Cl)cc1)c1ccccn1 (stereo not given) | inactive |  |
| CCCCCCCCCCCCCCCCCC[N+](C)(C)C |  | 1.69 µM (active) |
| Cc1cccnc1 | inactive |  |
| COC(=O)/C=C\C(=O)OC | inactive |  |
| CC[N+](CC)(CC(=O)Nc1c(C)cccc1C)Cc1ccccc1 | inactive |  |
| Cc1cc(-n2nc3ccc(Cl)cc3n2)c(O)c(C(C)(C)C)c1 | inactive |  |
| Oc1cccc2ccccc12 | inactive |  |
| CCCCCCCCCCC1CO1 (stereo not given) |  | 33.5 µM (active) |
| CN(C)c1ccc(C(c2ccccc2)c2ccc(N(C)C)cc2)cc1 |  | 32.7 µM (active) |
